# DT40 TDP1 no CPT = qHTS for Inhibitors of human tyrosyl-DNA phosphodiesterase 1 (TDP1): qHTS in cells in absence of CPT. 420,000 tested, 15% active. Potency, µM (doses to about 46.2 µM), for the others: at the top dose activity change, negative = growth inhibition, actives largely listed as inhibitors. AID 686978, 2013. DT40 Tdp1-/- hTDP1 cells, no CPT, ATP luminescence, 48 h; note: potency is the fitted concentration of half-maximal effect; nearly all actives have a fitted effect of over 55% in size
#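 DT40 Tdp1-/-;hTDP1 cells, no CPT (DMSO vehicle only), 400 cells/well; compounds pin-transferred; ≥48 hr, 37 °C; CellTiter-Glo 30 min RT dark, luminescence read.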
# HT1080NT lethal = kills 2HG-producing HT-1080-NT fibrosarcoma cells; HT-1080-NT fibrosarcoma viability, CellTiter-Glo ATP luminescence, 48 h; Potency, µM (doses to about 46.1 µM), inactives show top-dose activity, negative = less viability, most hits filed as cytotoxic; 360,000 tested, 1.6% active; AID 686970;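 note: NT is the 2HG producing partner of a matched IDH1 knockdown line; potency is the fitted concentration of half-maximal effect; 0% = DMSO-treated cells and -100% = media-only wells without cells; nearly all actives have a fitted effect of over 55% in size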
#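 A 48-hour cytotoxicity screen used HT-1080-NT cells plated 2 hours before compound delivery. ATP-based CellTiter-Glo luminescence measured viability, normalized to DMSO and no-cell controls.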
# IL-1B inflam inh = inflammasome signaling inhibition, IL-1 beta readout. THP-1 LPS/ATP IL-1B secretion, AlphaLISA, 16 h; hits give low values. activity change, % at 57.5 µM. 360,000 tested, 4.7% active. AID 743279; in the data active = activity change below about -50%; inconclusive = mostly about -30% to -49%
#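 THP-1 cells pretreated 1 hr with compounds (up to 57.5 uM final), then stimulated with LPS (250 ng/mL final) plus ATP (1.25 mM final); secreted IL-1B measured by AlphaLISA after 16 hr, decreased signal indicating inhibition.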
# HT1080 IDH1KD tx = toxicity to HT-1080 IDH1 knockdown cells (counter line) | 360,000 tested, 2% active | Potency, µM (top dose mostly 46.1 µM), without a hit: at the top dose activity, negative = toxicity, most hits filed as cytotoxic | AID 686971 | HT-1080 IDH1 knockdown viability, ATP luminescence, 48 h;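 note: potency is the fitted concentration of half-maximal effect; 0% = DMSO wells and -100% = cell-free medium wells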
#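 % activity derives from luminescence (CellTiter-Glo), normalised to DMSO and no-cell wells. HT-1080-IDH1KD cells, 750/well, had 48 h compound exposure at 37 °C.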
# ELG1 DNA repair = inhibitors of ELG1-dependent DNA repair in HEK293T cells; HEK293T ELG1-luciferase reporter, luminescence, 16 h; DNA damage induced by 5-fluorouridine; Potency, µM (doses to about 46.1 µM), for inactives: at the top dose activity change, negative = inhibition, hits mostly inhibitors; 330,000 tested, 2.3% active; note: potency is the fitted concentration of half-maximal effect; nearly all actives have a fitted effect of over 55% in size
#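 Cells (2,000 per well) received 5-fluorouridine plus test compound or DMSO and were incubated 16 hr at 37 °C, 5% CO2. Luciferase activity was read by luminescence 30 min after ONE-Glo addition; signal suppression marked inhibition of damage-induced ELG1 function.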
# TDP1 cell CPT = growth inhibition of DT40 Tdp1-/-;hTDP1 cells with camptothecin (screen for TDP1 inhibitors) | AID 686979 | chicken DT40 Tdp1-/-;hTDP1 cells + 20 nM CPT, ATP luminescence, 48 h | Potency, µM (titrated, usually from 46.2 µM), without a hit: at the highest dose activity change, negative = growth inhibition, hits mostly inhibitors | 420,000 tested, 12% active; note: potency is the fitted concentration of half-maximal effect; nearly all actives have a fitted effect of over 55% in size
#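 Chicken DT40 Tdp1-/- cells stably complemented with human TDP1 were seeded at 400 cells/well in medium containing 20 nM camptothecin, exposed to pin-transferred compounds, and grown at 37 °C for at least 48 hr. Viability was read as ATP luminescence.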
# Numbers without * were called inactive; ? = inconclusive; . = not tested or not shown. Sampled rows, rich in hits. Any-hit rate of the full collection: about 19%. Unless noted, calls come from the whole dose curve; as a rule, active = well fitted curve in the direction sought with a large enough effect; inconclusive = small, poorly fitted or top-dose-only effect, or another doubt; inactive = no such curve, though single readings can be large; an effect the other way counts as inactive or inconclusive. Unless noted, % is set by controls: 0 for no effect and ±100 for the full control effect.
SMILES,DT40 TDP1 no CPT,HT1080NT lethal,IL-1B inflam inh,HT1080 IDH1KD tx,ELG1 DNA repair,TDP1 cell CPT
Cc1ccc(C2N(c3ccccc3)C(=O)N3CCCN23)cc1 (centres undefined),-15.5%,-1.1%,2.8,0.7%,8.4%,?
CN(C(=O)CSc1nnc(COc2ccccc2)o1)c1ccccc1,-13.8%,.,.,.,.,-17.1%
O=C(CSC1=NC2(CCCCCC2)N=C1c1ccccc1)Nc1ccc2c(c1)OCCO2,?,?,-75.3*,?,?,?
COc1ccc(S(=O)(=O)N(C)C[C@@H]2Oc3cc(C#CC4CCCCC4)ccc3S(=O)(=O)N([C@@H](C)CO)C[C@@H]2C)cc1,18.4µM*,-26.1%,-52.2*,?,.,18.4µM*
Nc1nc(NCCc2ccc(O)cc2)nc2nc(-c3ccco3)nn12,11.6µM*,.,.,.,.,14.6µM*
COc1ccc(CN2CCOc3ccc(CN4CCC(O)(c5cccnc5)CC4)cc3C2)c(C)c1C,16.4µM*,.,.,.,.,?
CCCN1C(=O)SC(CC(=O)Nc2cccc3ccccc23)C1=O (centres undefined),16.4µM*,-1.1%,19.2,3.3%,?,16.4µM*
O=C(Cc1ccccc1F)Nc1cccc(S(=O)(=O)N2CCOCC2)c1,-24.3%,3.9%,20.7,12.0%,-9.9%,4.5%
CCOc1c2c(c(-c3ccc4c(c3)OCO4)c3cc(OC)c(OC)cc13)C(=O)OC2,0.562µM*,.,.,.,.,0.891µM*
Cn1c(=O)c2c(nc(SCc3cccnc3)n2Cc2ccc(F)cc2)n(C)c1=O,23.1µM*,-0.5%,9.8,9.5%,-5.3%,20.6µM*
CN(C)CCN(C(=O)c1ccc2c(c1)OCCO2)c1nc2ccc(Cl)cc2s1,?,-3.7%,-21.5,?,?,?
CC1=N/C(=C/c2ccc([N+](=O)[O-])cc2)C(=O)N1c1ccc(Cl)cc1Cl,25.9µM*,1.7%,1.2,-2.1%,10.2%,?
Cc1ccc(-c2nn(CC(=O)NCc3cc(-c4nn(C)c(=O)c5ccccc45)ccc3C)c(=O)c3ccccc23)cc1,13µM*,?,38.4,?,19.8%,14.6µM*
Cn1c(=O)c2c(ncn2CC(=O)OCC(=O)c2ccc(Br)cc2)n(C)c1=O,25.9µM*,10.5%,20.8,2.0%,.,16.4µM*
COc1ccc(CCNC(=O)Cc2c(C)c3cc4c(C)coc4cc3oc2=O)cc1OC,-1.7%,.,.,.,.,8.5%
Cc1ccccc1Nc1n[nH]c(C)c1[N+](=O)[O-],1.3%,-7.4%,30.7,-2.6%,29.1%,2.7%
Cc1ccn2c(Nc3ccccc3)c(-c3ccccn3)nc2c1,2.59µM*,-21.6%,97.8,?,?,4.61µM*
OCC[C@H]1C[C@@H](O)[C@H](O)[C@]2(Cc3ccccc3CCO2)O1,0.5%,26.1%,13.1,14.6%,3.9%,-11.0%
COC(=O)NCC(c1cccnc1)N1CCN(c2ccccc2F)CC1 (centres undefined),7.3%,-0.7%,5.8,1.5%,-1.4%,2.4%
O=C(NCc1cccs1)c1ccc2c(c1)N(Cc1ccccc1Cl)C(=O)c1ccccc1S2,-24.9%,.,.,.,.,-14.5%
O=C(Nc1cc(S(=O)(=O)N2CCOCC2)ccc1N1CCOCC1)c1cc2c(s1)CCC2,23.1µM*,-3.9%,-57.0*,-3.1%,?,-0.8%
Cc1ccccc1OCC(=O)Nc1ccc(C(N)=O)cc1,5.8%,8.4%,-5.4,7.7%,?,2.8%
COc1ccc(Cl)cc1NC(=O)Cn1c(=O)n(-c2ccc(C)cc2)c(=O)c2ccc(C(=O)NCc3ccccc3Cl)cc21,?,.,.,.,.,4.61µM*
COc1ccc(S(=O)(=O)N2CCSC2c2ccc(N)cc2)cc1 (centres undefined),-18.6%,-3.7%,21.9,0.3%,-16.7%,-24.1%
COc1ncc2ncc(=O)n(Cc3ccc(F)cc3)c2n1,-24.3%,.,.,.,.,-2.6%
SMILES,DT40 TDP1 no CPT,HT1080NT lethal,IL-1B inflam inh,HT1080 IDH1KD tx,ELG1 DNA repair,TDP1 cell CPT
CC(=O)Nc1cccc(NC(=O)C(=O)NCCc2csc3nc(-c4ccccc4F)nn23)c1,-1.0%,.,.,.,.,-12.1%
CN(C)c1ccc(C=C2C(=O)c3ccccc3C2=O)cc1,-20.5%,.,.,.,.,-5.5%
CCn1cc(/C=C(\NC(=O)c2ccccc2F)C(=O)N2CCN(C)CC2)c2ccccc21,-28.7%,1.8%,-28.6,4.1%,.,?
O=C(/C=C/C(=O)Oc1ccccc1C(=O)O)Oc1ccccc1C(=O)O,0.9%,.,.,.,.,-23.1%
Cc1nnc(NC(=O)CSCc2cc(=O)c3ccccc3[nH]2)s1,-1.0%,.,.,.,.,-2.7%
O=C(N/N=C/C(Br)=C/c1ccccc1)c1n[nH]c2c1CCC2,4.11µM*,?,-11.8,7.94µM*,?,2.59µM*
CC(C)CN1C(=O)NC2(CCCc3ccccc32)C1=O (centres undefined),16.5%,0.0%,27.6,11.9%,-23.2%,-1.3%
COc1ccc(NC(=S)Nc2ccc3c(c2)c(=O)n(C)n3-c2ccccc2)cc1,?,-26.9%,-25.2,?,.,?
CC(C)Oc1ccc(CNC(=O)c2cc3ccccn3n2)cc1,-25.3%,.,.,.,.,-29.2%
Nc1cccc2c(=O)c3ccccc3[nH]c12,8.2µM*,-1.6%,-6.9,-17.8%,?,13µM*
CCCCc1ccc(/C(C)=N/Nc2cc(N3CCOCC3)nc(C)n2)cc1,23.1µM*,?,-8.6,?,0.0%,?
COc1ccc(NC(=O)CN2C(=O)c3cccnc3Sc3ccccc32)cc1OC,16.4µM*,.,.,.,.,?
O=C1c2ccccc2C(=O)c2c1cccc2N1CCOCC1,?,1.9%,-80.6*,4.3%,?,?
C=CCc1ccccc1OCCSc1nc(-c2ccccc2F)nc2cc(=O)[nH]n12,20.6µM*,.,.,.,.,16.4µM*
O=C(CSC1=NCCS1)Nc1nc2ccccc2s1,?,-4.9%,-73.6*,?,?,?
CC(CC(=O)Nc1ccc2c(c1)c(=O)n(C)n2-c1cccs1)c1ccccc1 (centres undefined),11.6µM*,?,28.3,4.11µM*,.,13µM*
